Consider eleven molecules from ChEMBL document CHEMBL3988442, “University of Dundee, Small-Polar-MMV Screening Library” (2021).

For some of these results: Potency and affinity values are given separately.

Parameters in all cases: scale not given: direction of the effect not stated beside the values
Assay [1] concerns the target Protein translocase subunit SecA (Escherichia coli (strain K12)) (UniProt P10408). In words: Assay to Identify E. coli SecA ATPase Inhibitors. The settings on record: 30 µM. Type of assay: functional.
Assay [2] has as its target T1, Ubiquitin-activating enzyme e1, putative (Leishmania donovani (strain BPK282A1)) (UniProt E9BSI1).
T1 sequence (whole entry): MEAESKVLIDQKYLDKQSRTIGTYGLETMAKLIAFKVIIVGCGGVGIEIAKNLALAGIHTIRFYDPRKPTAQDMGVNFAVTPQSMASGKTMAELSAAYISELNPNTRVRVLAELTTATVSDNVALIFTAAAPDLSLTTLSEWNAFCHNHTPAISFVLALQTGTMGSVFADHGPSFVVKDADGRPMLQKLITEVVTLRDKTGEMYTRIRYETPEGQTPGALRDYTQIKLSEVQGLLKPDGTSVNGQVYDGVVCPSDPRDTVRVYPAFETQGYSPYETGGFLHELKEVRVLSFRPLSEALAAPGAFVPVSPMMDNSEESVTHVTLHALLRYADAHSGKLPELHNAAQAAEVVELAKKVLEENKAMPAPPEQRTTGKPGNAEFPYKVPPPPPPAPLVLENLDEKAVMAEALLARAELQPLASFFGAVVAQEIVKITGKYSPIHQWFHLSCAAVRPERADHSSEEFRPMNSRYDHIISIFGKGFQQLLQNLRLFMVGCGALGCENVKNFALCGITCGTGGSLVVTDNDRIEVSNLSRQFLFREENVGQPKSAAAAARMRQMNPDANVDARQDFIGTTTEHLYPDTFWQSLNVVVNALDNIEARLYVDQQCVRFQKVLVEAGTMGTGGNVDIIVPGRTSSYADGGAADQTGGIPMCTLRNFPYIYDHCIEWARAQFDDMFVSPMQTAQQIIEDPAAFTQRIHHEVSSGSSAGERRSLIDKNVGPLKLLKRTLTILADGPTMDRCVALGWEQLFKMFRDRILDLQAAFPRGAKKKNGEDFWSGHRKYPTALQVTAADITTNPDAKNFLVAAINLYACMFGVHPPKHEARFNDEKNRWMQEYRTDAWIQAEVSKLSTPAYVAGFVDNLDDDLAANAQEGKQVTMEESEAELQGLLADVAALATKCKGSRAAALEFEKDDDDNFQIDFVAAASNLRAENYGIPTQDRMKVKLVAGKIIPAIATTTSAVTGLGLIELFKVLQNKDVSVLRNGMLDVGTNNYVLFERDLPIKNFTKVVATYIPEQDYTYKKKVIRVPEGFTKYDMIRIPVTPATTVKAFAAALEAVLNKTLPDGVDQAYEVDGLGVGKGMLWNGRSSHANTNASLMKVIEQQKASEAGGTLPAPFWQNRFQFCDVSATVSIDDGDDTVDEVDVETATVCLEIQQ
The experiment in a line: Leishmania donovani Ubiquitin Activating Enzyme (LdE1). It counts as functional. The settings on record: 30 µM.

Assay [3] addresses AMP-activated protein kinase, AMPK (Homo sapiens) (UniProt P54646+O43741+P54619+Q9UGJ0+Q9Y478+Q13131+Q9UGI9). In words: AMP-dependent Kinase enzyme assay. An in vitro enzyme assay that detects ADP turnover that is directly proportional to AMPK activity. This uses naive AMPK that is activated during the assay with MK-8722. It counts as functional. The settings on record: 30 µM.

For assay [4], the target named is Sialic acid-binding Ig-like lectin 9 (Homo sapiens) (UniProt Q9Y336). In words: Hs-Siglec9 ALPHAscreen SOP 20170721. The settings on record: 10 µM.
Chain of Sialic acid-binding Ig-like lectin 9 (Homo sapiens) (Q9Y336 whole entry): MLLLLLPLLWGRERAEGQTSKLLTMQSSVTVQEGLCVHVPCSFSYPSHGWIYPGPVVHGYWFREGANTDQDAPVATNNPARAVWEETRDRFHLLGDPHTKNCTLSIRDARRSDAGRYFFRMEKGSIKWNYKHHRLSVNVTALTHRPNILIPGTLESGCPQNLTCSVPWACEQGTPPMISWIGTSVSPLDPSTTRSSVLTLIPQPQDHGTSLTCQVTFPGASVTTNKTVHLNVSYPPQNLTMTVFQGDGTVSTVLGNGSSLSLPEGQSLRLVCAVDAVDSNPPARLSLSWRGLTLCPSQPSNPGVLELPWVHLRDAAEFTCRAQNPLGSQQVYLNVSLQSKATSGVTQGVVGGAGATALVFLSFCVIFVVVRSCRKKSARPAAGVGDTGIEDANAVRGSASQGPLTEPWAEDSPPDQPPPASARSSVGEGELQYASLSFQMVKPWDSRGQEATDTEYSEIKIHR
In assay [5] the test system is Trypanosoma cruzi. The experiment in a line: Trypanosoma cruzi phosphomannomutase and mannose-1-phosphate guanylyltransferase assay. Type of assay: functional. As to conditions: 10 µM.
Assay [6] deals with T2, Arginase-2, mitochondrial (Homo sapiens) (UniProt P78540).
T2 sequence (whole entry): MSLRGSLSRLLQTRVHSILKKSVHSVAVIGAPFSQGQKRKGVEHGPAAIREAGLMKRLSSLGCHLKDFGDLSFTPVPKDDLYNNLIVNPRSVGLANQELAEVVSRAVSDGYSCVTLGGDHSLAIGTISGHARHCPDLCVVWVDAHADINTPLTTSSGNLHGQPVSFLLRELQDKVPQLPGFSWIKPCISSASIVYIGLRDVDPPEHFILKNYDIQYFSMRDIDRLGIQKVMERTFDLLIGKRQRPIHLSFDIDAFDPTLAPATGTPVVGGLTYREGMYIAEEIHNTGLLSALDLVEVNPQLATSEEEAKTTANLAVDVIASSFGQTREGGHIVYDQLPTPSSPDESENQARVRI
The experiment in a line: in vitro enzyme assay to detect the production of urea directly proportional to the activity of Arginase II. Also: in the data most compounds retested in dose-response had high values. As to conditions: 33.3 µM. Type of assay: functional.

Assay [7] has as its target T3, Proteasome subunit beta (Trypanosoma cruzi) (UniProt O96673).
T3 sequence (whole entry): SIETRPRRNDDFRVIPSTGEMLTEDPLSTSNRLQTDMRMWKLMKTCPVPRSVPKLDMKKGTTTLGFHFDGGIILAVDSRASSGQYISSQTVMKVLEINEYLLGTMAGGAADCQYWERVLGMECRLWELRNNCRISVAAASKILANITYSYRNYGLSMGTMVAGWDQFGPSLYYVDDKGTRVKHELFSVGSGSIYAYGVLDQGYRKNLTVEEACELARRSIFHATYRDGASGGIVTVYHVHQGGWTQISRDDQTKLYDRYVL
In words: Trypanosoma cruzi proteasome chymotrypsin-like activity (TcProtChymo) assay. Also: in the data most compounds retested in dose-response had high values. It counts as functional. As to conditions: 9.37 µM.

The species named for assay [8] is Homo sapiens. In words: To identify inhibition of the IFN signalling (Jak-Stat) pathway via expression of an eGFP reporter gene under the control of an IFN-stimulated response element (ISRE) containing MxA promoter. It counts as functional. The settings on record: 30 µM.
For assay [9], the target named is T4, Tyrosyl-tRNA synthetase, putative (Trypanosoma cruzi (strain CL Brener)) (UniProt Q4DSP6).
T4 sequence (whole entry): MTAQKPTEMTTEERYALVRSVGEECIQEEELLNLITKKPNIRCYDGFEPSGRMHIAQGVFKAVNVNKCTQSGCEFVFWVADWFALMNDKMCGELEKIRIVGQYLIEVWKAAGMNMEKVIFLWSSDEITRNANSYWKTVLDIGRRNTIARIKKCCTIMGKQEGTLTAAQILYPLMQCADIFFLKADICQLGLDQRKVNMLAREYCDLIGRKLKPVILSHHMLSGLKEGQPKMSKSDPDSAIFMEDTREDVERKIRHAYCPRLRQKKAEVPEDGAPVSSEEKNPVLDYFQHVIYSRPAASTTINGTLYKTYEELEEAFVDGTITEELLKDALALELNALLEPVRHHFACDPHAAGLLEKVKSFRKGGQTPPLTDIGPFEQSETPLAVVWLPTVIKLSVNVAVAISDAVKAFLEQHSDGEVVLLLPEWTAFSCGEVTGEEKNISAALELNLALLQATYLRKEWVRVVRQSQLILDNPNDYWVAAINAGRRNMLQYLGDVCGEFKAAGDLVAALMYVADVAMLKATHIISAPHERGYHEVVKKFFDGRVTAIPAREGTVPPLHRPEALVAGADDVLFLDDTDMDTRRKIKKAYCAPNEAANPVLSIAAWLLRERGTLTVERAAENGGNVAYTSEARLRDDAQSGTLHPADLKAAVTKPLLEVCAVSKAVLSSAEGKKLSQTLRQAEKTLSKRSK
In words: Trypanosoma cruzi tyrosyl tRNA synthetase (TcYRS) _High Tyrosine SOP. Also: in the data most compounds retested in dose-response had high values. It counts as functional. The settings on record: 30 µM.

The target of assay [10] is T4, Tyrosyl-tRNA synthetase, putative (Trypanosoma cruzi (strain CL Brener)). In words: Trypanosoma cruzi tyrosyl tRNA synthetase (TcYRS) SOP. Type of assay: functional. The settings on record: 30 µM.
Assay [11] addresses Chromo domain-containing protein 1 (Saccharomyces cerevisiae (strain ATCC 204508 / S288c) (Baker's yeast)) (UniProt P32657). The experiment in a line: ScCHD-1 Enzyme Inhibition Assay. Also: in the data most compounds retested in dose-response had high values. It counts as functional. As to conditions: 30 µM.

Chain of Chromo domain-containing protein 1 (Saccharomyces cerevisiae (strain ATCC 204508 / S288c) (Baker's yeast)) (P32657 whole entry, the tested form may be a part): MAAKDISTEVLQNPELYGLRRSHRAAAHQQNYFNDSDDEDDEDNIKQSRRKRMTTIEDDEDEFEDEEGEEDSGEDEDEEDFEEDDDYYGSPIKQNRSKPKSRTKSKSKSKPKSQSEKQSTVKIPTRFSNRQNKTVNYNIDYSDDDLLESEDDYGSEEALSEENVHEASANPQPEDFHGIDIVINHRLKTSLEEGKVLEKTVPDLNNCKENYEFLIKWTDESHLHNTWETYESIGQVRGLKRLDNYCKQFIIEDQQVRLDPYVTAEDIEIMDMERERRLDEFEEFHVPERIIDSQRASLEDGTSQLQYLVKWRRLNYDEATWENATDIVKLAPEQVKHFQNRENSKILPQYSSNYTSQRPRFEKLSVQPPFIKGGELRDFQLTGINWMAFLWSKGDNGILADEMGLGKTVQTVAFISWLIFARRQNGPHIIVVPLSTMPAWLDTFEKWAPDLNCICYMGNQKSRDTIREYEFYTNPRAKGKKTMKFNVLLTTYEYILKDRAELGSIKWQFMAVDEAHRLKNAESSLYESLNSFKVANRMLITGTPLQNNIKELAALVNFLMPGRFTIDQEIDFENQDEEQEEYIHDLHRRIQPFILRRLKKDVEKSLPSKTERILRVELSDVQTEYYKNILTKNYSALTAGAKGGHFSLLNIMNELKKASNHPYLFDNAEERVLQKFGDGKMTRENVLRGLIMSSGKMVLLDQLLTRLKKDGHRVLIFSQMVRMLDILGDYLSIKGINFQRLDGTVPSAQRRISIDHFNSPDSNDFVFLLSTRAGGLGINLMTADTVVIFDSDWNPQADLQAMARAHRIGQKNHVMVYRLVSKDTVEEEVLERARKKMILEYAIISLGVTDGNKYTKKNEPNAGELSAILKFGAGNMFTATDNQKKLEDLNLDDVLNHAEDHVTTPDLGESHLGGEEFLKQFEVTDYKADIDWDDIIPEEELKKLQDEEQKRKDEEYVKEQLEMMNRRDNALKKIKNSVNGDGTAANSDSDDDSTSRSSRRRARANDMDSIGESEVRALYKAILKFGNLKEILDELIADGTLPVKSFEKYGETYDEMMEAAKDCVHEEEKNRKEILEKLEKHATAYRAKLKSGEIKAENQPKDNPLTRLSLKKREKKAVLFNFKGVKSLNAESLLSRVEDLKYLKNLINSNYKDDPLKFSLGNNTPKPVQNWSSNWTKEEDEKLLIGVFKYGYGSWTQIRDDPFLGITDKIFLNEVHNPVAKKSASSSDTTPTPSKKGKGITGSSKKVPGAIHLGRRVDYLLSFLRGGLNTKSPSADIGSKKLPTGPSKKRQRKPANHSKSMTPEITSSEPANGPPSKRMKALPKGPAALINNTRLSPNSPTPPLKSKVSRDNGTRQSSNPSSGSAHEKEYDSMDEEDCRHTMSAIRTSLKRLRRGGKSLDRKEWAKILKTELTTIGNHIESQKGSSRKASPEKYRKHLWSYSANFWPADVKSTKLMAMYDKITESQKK
Chain of Protein translocase subunit SecA (Escherichia coli (strain K12)) (P10408 whole entry): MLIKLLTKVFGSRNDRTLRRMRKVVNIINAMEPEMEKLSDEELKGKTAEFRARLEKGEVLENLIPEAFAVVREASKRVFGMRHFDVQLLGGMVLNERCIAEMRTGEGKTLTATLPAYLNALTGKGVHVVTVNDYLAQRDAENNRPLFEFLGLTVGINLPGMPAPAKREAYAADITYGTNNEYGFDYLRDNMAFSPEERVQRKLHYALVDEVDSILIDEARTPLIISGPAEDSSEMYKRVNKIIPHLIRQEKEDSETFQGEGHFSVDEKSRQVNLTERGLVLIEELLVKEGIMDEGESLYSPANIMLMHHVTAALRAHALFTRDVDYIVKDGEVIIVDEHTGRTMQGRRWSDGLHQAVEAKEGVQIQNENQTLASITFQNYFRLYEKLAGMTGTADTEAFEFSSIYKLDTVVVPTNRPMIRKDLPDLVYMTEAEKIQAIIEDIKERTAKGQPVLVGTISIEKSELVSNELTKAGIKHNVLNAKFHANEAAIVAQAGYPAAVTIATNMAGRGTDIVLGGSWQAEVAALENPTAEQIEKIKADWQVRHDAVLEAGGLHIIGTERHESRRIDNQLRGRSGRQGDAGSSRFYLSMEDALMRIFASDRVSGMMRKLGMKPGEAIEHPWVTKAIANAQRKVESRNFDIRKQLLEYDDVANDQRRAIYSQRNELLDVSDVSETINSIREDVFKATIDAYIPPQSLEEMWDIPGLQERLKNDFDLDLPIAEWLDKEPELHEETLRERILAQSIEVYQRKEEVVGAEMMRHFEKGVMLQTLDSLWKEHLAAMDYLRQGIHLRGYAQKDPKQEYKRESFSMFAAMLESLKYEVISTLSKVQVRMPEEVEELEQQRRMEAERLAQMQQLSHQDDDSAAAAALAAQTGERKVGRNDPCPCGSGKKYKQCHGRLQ

On to `Cc1cnn(CC2CCCCN2C(=O)c2ccc3[nH]nnc3c2)c1` (stereo unspecified), for which the Percent Effect in assay [1] is -3.72%; in [2], 13%; in [3] it was 5.5%; in [4], 1.47%; in assay [5] it was -2.25%; in assay [6] it was 2.32%. In addition, the Percent Effect is 14.3% in [7]; 22.2% in [8]; 6.67% in [9]; 9.41% in assay [10]; -11.2% in assay [11].
For `Cc1noc(C)c1-c1cccc(CC2CCN(C(=O)c3cc[nH]n3)C2)n1` (stereo unspecified), the Percent Effect in assay [1] is -2.86%; in assay [2], 10.7%; in [3], 9.02%; in [4], 7.09%; in assay [5] it was -2.95%; in assay [6], -1.17%. For the same molecule, the Percent Effect in assay [7] is 8.72%; in [8] it was 15.2%; in assay [9], 4.25%; in [10], 8.97%; in [11], -0.89%.
Regarding `Cc1ccc(C(CNCC2CC2)N2CCOCC2)s1` (stereo unspecified), the Percent Effect is 4.94% in assay [1]; 8.11% in assay [2]; -0.221% in assay [3]; 3.49% in assay [4]; -6.05% in assay [5]; 1.67% in assay [6]. Also, the Percent Effect is 11.9% in assay [7]; 26.7% in assay [8]; 9.9% in assay [9]; 8.54% in [10]; -6.06% in assay [11].
As to `CCN(CC)C(CNS(=O)(=O)c1ccc(C(=O)NC)cc1)c1ccco1` (stereo unspecified), the Percent Effect in assay [1] is -3.83%; in assay [2], 5.41%; in assay [3] it was 3.15%; in assay [4], -5.57%; in assay [5], -5.47%; in [6] it was -1.67%. Moreover, the Percent Effect stood at 18.5% in assay [7]; 13.1% in assay [8]; 9.9% in assay [9]; 6.1% in [10]; 7.75% in assay [11].
For the molecule `CC(NC(=O)Nc1cc(F)ccc1N1CCCCC1)c1nncn1C` (stereo unspecified), the Percent Effect in assay [1] was -4.95%; in assay [2] it was 5.41%; in assay [3] it was -5.33%; in assay [4] it was -3.53%; in assay [5], -3.49%; in [6], 2.81%. For the same molecule, the Percent Effect is -3.78% in assay [7]; 1.69% in assay [8]; 1.48% in assay [9]; 1.24% in [10]; -2.66% in assay [11].
With `O=C(CCNS(=O)(=O)c1ccccc1)NCc1ccoc1`, the Percent Effect in [1] was -5.05%; in assay [2], 5.33%; in assay [3], -0.901%; in assay [4], 7.78%; in [5], 7.11%; in [6] it was -0.521%. Besides, the Percent Effect in assay [7] was 12%; in assay [8], 12.9%; in assay [9] it was 8.2%; in assay [10], 16.1%; in assay [11], -4.93%.
Take `Cc1ccc2c(ccn2CCC(=O)O)c1`: the Percent Effect was -4.82% in assay [1]; 0% in [2]; 0.269% in assay [3]; -0.473% in assay [4]; 1.07% in [5]; -0.744% in assay [6]. Moreover, the Percent Effect in [7] was -2.83%; in assay [8], 11.2%; in assay [9], 1.07%; in assay [10], 3.7%; in assay [11] it was 0.48%.
On to `CCN(CCn1cccn1)Cc1nc(-c2cccs2)oc1C`, for which the Percent Effect in assay [1] is -3.57%; in [2], -1.39%; in assay [3] it was 40.3%; in [4] it was -4.42%; in assay [5], 0.486%; in assay [6], 0.442%. In addition, the Percent Effect in assay [7] was determined as 2.63%; in [8], 0.654%; in assay [9], 4.21%; in assay [10], 2.56%; in assay [11] it was 0.676%.
Regarding `COCc1ccccc1CNc1cc(N2CCCC2CO)ncn1` (stereo unspecified), the Percent Effect in [1] was -4.86%; in assay [2], 18.2%; in assay [3] it was -4.12%; in [4] it was 3.3%; in assay [5], -2.43%; in assay [6] it was 1.07%. The Percent Effect in assay [7] is 11.7%; in assay [8], 7.92%; in assay [9], 5.83%; in assay [10], 19.5%; in [11] it was -6.07%.
`Cc1cnn(CC2CN(Cc3nnc(C4CC4)o3)CCO2)c1` (stereo unspecified): the Percent Effect in assay [1] is -7.99%; in assay [2], 5.41%; in assay [3], 87.3%; in assay [4] it was 7.35%; in assay [5] it was -4.18%; in assay [6], -4.99%. Also, the Percent Effect is -1.26% in [7]; 8.17% in assay [8]; 1.98% in assay [9]; 3.66% in [10]; 7.2% in [11].
On to `CSCCC1c2nc[nH]c2CCN1Cc1ccnc2ccccc12` (stereo unspecified), for which the Percent Effect in assay [1] is -3.26%; in assay [2], 10.7%; in [3] it was -26.6%; in [4], 14.2%; in [5], 4.38%; in assay [6], 5.73%. Besides, the Percent Effect in [7] was 25.5%; in [8], 10.9%; in [9], 9.29%; in [10] it was 6.17%; in [11] it was -4.91%.
